Bioassay records (PubChem BioAssay)
In the library only some 27% were active in any assay of this set; here they are far more common.
PTK2B oligo ant: antagonists of human Pyk2 oligomerization; Q14289; Q293 cells, Pyk2 FERM NanoBiT luminescence; active compounds read low; z-score (the deposit names both 25 µM and 10 µM); actives 0.83% (n = 99,000); AID 1347419;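 active means Z-score of -3 or lower, scaled per plate to the spread of control and sample wells; inactive means z-score above -3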;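 further: negative z-score means lost luminescence so less FERM oligomerization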
CYP2C9 act: increases human cytochrome P450 2C9 activity; recombinant CYP2C9, luciferin-H conversion, luminescence; active compounds read high; factor 1 = untreated enzyme, 0 = blocked; actives 1.4% (n = 96,000); P11712; activation factor at 5 µM; AID 1024;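 active means activation factor of 2 or more for CYP2C9 at a 5 µM dose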;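 further: 0 = sulfaphenazole-blocked wells and 1 = vehicle-only wells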
Target sequence (P11712 whole entry, looked up): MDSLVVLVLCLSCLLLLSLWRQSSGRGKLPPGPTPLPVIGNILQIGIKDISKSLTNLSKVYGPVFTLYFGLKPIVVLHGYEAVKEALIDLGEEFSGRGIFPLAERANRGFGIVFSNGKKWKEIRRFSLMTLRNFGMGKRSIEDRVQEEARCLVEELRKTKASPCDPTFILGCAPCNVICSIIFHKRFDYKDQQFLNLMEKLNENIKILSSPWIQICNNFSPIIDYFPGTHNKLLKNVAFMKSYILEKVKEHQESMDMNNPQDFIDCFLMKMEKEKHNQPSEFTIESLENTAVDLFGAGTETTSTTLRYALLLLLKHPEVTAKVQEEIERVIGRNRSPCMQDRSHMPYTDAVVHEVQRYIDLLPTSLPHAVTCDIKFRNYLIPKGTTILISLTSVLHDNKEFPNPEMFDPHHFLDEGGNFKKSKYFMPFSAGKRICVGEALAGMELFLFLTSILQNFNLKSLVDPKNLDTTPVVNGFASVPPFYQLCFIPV
CYP2C9 inh: human CYP2C9 inhibition | P11712 | CYP2C9 Supersomes, luciferin-H conversion, luminescence | inhibition, % at 5 µM | actives 20% (n = 96,000);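 active means blocking of liver enzyme CYP2C9 beyond about 50% at 5 µM, limit read from the data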
Cav3 T inh: blocks human Cav3.2 T-type calcium channel; O95180; Cav3.2-expressing cells, Fluo-4 calcium fluorescence FDSS; active compounds read low; B-score at 10 µM; actives 4% (n = 100,000);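 active means single-dose well whose peak fluorescence ratio is a statistical outlier from its plate by either plate-standardised score or position-corrected B-score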
CYP2C19 activ: activators of human cytochrome P450 2C19 | P33261 | 96,000 tested, under 10 active | AID 1025 | activation factor at 5 µM | recombinant CYP2C19, luciferin-H EGE luminescence; active compounds read high; 0 = fully inhibited enzyme, 1 = untreated enzyme;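 active means activation factor of at least 2 at 5 µM in the primary screen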;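 further: 0 = wells with 2.5 mM tranylcypromine and 1 = vehicle-only wells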
CYP2C19 inhib: blocks human cytochrome P450 2C19; inhibition, % at 5 µM; P33261; CYP2C19 Supersomes, luciferin-H EGE luminescence, 30 min; actives 21% (n = 96,000); AID 778;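 active means CYP2C19 inhibition above a set limit at 5 µM in the primary screen, cut at about 50% in these data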;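 further: plate controls were negative control wells for no effect and 2.5 mM tranylcypromine positive control for full effect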
The depositor's hits bear a star; / = no result given.

SMILES	PTK2B oligo ant	CYP2C9 act	CYP2C9 inh	Cav3 T inh	CYP2C19 activ	CYP2C19 inhib
CCCn1c(SCC(=O)NCc2ccco2)nnc1C(C)C	0.52	1.2	-16.0	0.0271	1.2	-16.3
Cc1cccc(C)c1-n1nnnc1SCSc1nnnn1-c1c(C)cccc1C	-1.83	0.2	77.1*	-0.695	0.7	33.0
CCn1cc(C(=O)NCC2CCCO2)c(=O)c2cc(S(=O)(=O)N3CCCCCC3)ccc21 (stereo not drawn)	0.68	0.4	56.6*	0.916	0.8	18.5
Cc1cccc2sc(NC(=O)CSCc3ccccc3)nc12	-0.4	0.8	22.0	-0.176	0.9	14.3
COc1ccc(C(=O)Nn2c(SCC(=O)N3CCC(C)CC3)nc3ccccc3c2=O)cc1	0.55	0.1	85.7*	-2.92	0.6	38.9
O=C(Nc1ccc(Br)cc1F)C1CCCN(S(=O)(=O)c2cnc[nH]2)C1 (stereo not drawn)	/	0.2	78.9*	0.538	0.2	82.8*
CC1CCCN(c2ccc(C(=O)NCC3CCCO3)cn2)C1 (stereo not drawn)	2.81	1.1	-5.0	0.00804	1	-2.9
COc1ccc2c(c1)-c1c(sn(-c3ccc(OC)c(OC)c3)c1=S)C(C)(C)N2	-1.42	0.4	59.4*	-4.07	0.7	25.1
O=C(c1cc2nc(-c3ccco3)cc(C(F)(F)F)n2n1)N1CCN(Cc2ccccc2)CC1	-0.63	0.4	63.8*	-1.17	0.5	47.0
CC(Sc1ccc(Cl)cc1)C(=O)Nc1ccc(S(=O)(=O)N2CCOCC2)cc1 (stereo not drawn)	-1.19	0.4	62.1*	-5.12*	0.5	49.8
Cc1cc(C)nc(SCc2ccc3nonc3c2)n1	-1.32	0.8	23.3	-2.15	0.5	45.6
Cc1cccc(C)c1NC(=O)CSc1nc(C)c(CC(=O)c2ccc(Br)cc2)c(C)c1C#N	-0.57	0.8	21.1	0.286	1.1	-6.1
O=S(=O)(Nc1ccccc1)c1ccc(F)cc1	-0.92	0.3	71.8*	0.729	0.1	92.1*
COc1ccccc1NC(=S)N(CCc1c(C)[nH]c2ccccc12)Cc1cccs1	/	0.6	36.1	-2.29	0.4	58.2*
Cc1ccc(C)c(N2CCN(C(=O)COc3cc(=O)n(C)c4ccccc34)CC2)c1	-0.55	1	2.7	/	0.8	16.7
N#Cc1nc(-c2ccccc2)oc1NCc1ccco1	/	0.3	74.3*	-2.71	0.9	12.9
CCCNC(=O)c1ccccc1NC(=O)c1ccc(CSc2ccccc2)cc1	-1.15	0.2	79.0*	-2.16	0.3	74.5*
CN1C(=O)C2(C(C#N)=C(N)Oc3n[nH]c(-c4ccc(Cl)cc4)c32)c2ccccc21 (stereo not drawn)	-3.05*	0.7	29.8	0.686	0.7	28.8
O=C(O)c1ccc(NS(=O)(=O)c2ccc(Cl)cc2)cc1	0.39	1.1	-7.1	0.242	1	-2.1
O=C(CCCNS(=O)(=O)c1ccc(Br)cc1)N1CC[C@@]2(O)CCCC[C@H]2C1	-0.2	1	3.8	-0.96	1	2.2
O=C(c1ccc2c(c1)OCO2)N1CCN(c2ccc(F)cc2)CC1	0.24	0.5	49.3	0.739	0.2	83.8*
Cc1nc(SCC(=O)Nn2c(-c3ccccc3)nc3ccccc3c2=O)n[nH]1	0.46	0.7	30.1	-0.448	1	-0.1
Cn1c(C(=O)NCCCN2CCOCC2)cc2c(=O)n(C)c3ccccc3c21	/	0.9	5.9	0.0345	0.9	13.8
NS(=O)(=O)c1ccc(NC(=O)CSc2nnc(-c3cnccn3)n2-c2ccccc2)cc1	-0.56	1.3	-25.6	0.104	1.2	-16.7
CCOC(=O)c1cnn(-c2ccccc2)c1N	-0.58	1	2.9	0.203	0.9	10.5
SMILES	PTK2B oligo ant	CYP2C9 act	CYP2C9 inh	Cav3 T inh	CYP2C19 activ	CYP2C19 inhib
Cc1oc2c(c1C(=O)Nc1ccc(C(=O)O)cc1)CCCC2	0.04	0.7	32.6	0.0563	1.1	-7.9
CCCCC(c1nnnn1C1CCCC1)N1CCN(C2CCCC2)CC1 (stereo not drawn)	0.63	0.7	32.8	0.234	0.5	46.5
O=C(Nc1cc(C(F)(F)F)ccc1N1CCOCC1)C1Cc2ccccc2CN1C(=O)c1ccco1 (stereo not drawn)	-0.54	0	95.8*	-8.81*	0.1	89.5*
CCN(CC)S(=O)(=O)c1cc(NC(=O)C(=O)c2c(-c3ccccc3)cc3ccccn23)ccc1C	-0.39	0.5	54.4*	-4.64*	0.6	42.7
CS(=O)(=O)c1ccc(Cl)c(NC(=O)c2ccc3ccccc3c2)c1	-0.18	/	/	/	/	/
Cc1c(C#N)c2ncn(CCCN(C)C)c(=O)c2n1-c1ccccc1	2.41	1	2.3	1.3	1.1	-7.3
C=CCNc1nc(N2CCOCC2)c(C#N)c2c1CN(C)CC2	0.02	0.6	40.4	0.882	0.9	13.7
COc1ccc(C[C@H]2CN3C(=NC[C@H]3C)N2CCNC(=O)c2ccc(C)c(Br)c2)cc1	/	/	/	-1.37	/	/
COC(=O)\C(C(C)=O)=C(/C=C/C=C/C=C/N(C)C)N(C)C	-0.09	0.9	7.4	-7.05*	1	0.1
CCN(CC)CCn1c(NCc2ccco2)nc2ccccc21	0.89	0.9	12.7	0.195	1	-3.6
CC1(c2ccccn2)Nc2ccccc2-c2nc3ccccc3n21 (stereo not drawn)	-0.98	0.5	52.0*	2.29	0.3	68.9*
COc1ccccc1Cn1nnc2c(=O)[nH]c(C3CCN(C(=O)c4ccc(C)cc4)CC3)nc21	-1.6	0.3	65.6*	/	0.7	31.7
CCn1c(SCc2cccc(C)c2)nnc1-c1ccccc1	-0.52	1	4.6	-1.53	0	97.3*
O=C(NCc1cccs1)C1CCN(S(=O)(=O)c2cccc3nsnc23)CC1	1.2	2.5*	-153.1	0.567	0.9	14.6
CC(C)n1nnnc1SCC(=O)NCc1cccs1	-0.17	0.9	6.4	-0.123	0.6	37.6
CC(NC(=O)Nc1ccc(F)cc1F)c1ccncc1 (stereo not drawn)	1.12	0.6	43.1	/	0.2	79.6*
COc1ccc(C2N=C(c3ccccc3)C(C)(C)N2O)cc1OC (stereo not drawn)	0.75	1	2.3	-0.462	0.7	31.6
COc1cc(O)c(C(CCN2CCN(c3ccccc3)CC2)c2cc(OC)c(OC)c(OC)c2)c(OC)c1 (stereo not drawn)	/	/	/	-2.22	/	/
O=C(NC(=S)Nc1ccccc1)c1cc(-c2ccccc2)nc2ccccc12	-0.01	0.8	23.6	-2.29	0.8	24.4
Cn1c(=O)c2c(nc(OCc3ccccc3)n2C)n(C)c1=O	/	1	-2.3	-0.147	1	-2.6
N#CCCN1CCN(S(=O)(=O)c2ccc(S(=O)(=O)NCC3CCCO3)cc2)CC1 (stereo not drawn)	/	0.9	5.5	1.38	1.2	-23.1
O=C(NC1CCCC1)c1ccc2nc(-c3ccco3)c(-c3ccco3)nc2c1	-0.15	0.4	58.7*	/	0.8	22.1
O=C(c1cccc(F)c1)N1CCN(Cc2ccco2)CC1	1.02	0.9	10.1	-0.0899	0.3	69.2*
CCN(C1CCCCC1)S(=O)(=O)c1ccc(S(=O)(=O)NCc2ccncc2)cc1	-0.07	0	100.1*	-0.27	0.2	83.8*
CCN(CCCNC(=O)C1CCC(=O)N1C(C)C)c1cccc(C)c1 (stereo not drawn)	0.99	0.9	10.6	-0.232	0.8	23.0
